Assay results as given in PubChem BioAssay AID1053118 (Broad Institute, 2014).
Entries with a potency or affinity are not part of this list. Activity calls are given as the source filed them.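 Rule for the calls: active = fitted half-maximal concentration for ATP signal loss at most twice the top valid dose; inconclusive = flat curve between -70 and -30%, or an invalid fit; inactive = flat within ±30%, wrong direction, or potency past limit.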

Test: viability loss in HepG2 hepatoma cells – cell-based, cherry-picks, set 5, cytotoxicity control, dose response (AID 1053118)
Conditions: ATP luminescence, 72 h; series mostly up to 26 µM

## C=C1C(=O)O[C@@H]2C[C@@H](C)[C@@H]3C=CC(=O)[C@@]3(C)[C@@H](O)[C@H]12
  outcome: inactive
